{"source": "the supplement of paper PMC8728848", "binders": {"B1": {"name": "LCA (Lens culinaris), P02870 (protein)", "chain": "MASLQTQMISFYLIFLSILLTTIFFFKVNSTETTSFSITKFSPDQKNLIFQGDGYTTKGKLTLTKAVKSTVGRALYSTPIHIWDRDTGNVANFVTSFTFVIDAPSSYNVADEFTFFIAPVDTKPQTGGGYLGVFNSKEYDKTSQTVAVEFDTFYNAAWDPSNKERHIGIDVNSIKSVNTKSWNLQNGERANVVIAFNAATNVLTVTLTYPNSLEEENVTSYTLNEVVPLKDVVPEWVRIGFSATTGAEFAAHEVHSWSFHSELGGTSSSKQAADA"}}, "test_in_all_cases": "glycan array binding signal (z-score within array); higher = stronger binding", "conditions_in_all_cases": "glycan notation: IUPAC condensed, linker removed", "key": {"[1]": {"target": "Fuc(a1-2)Gal(b1-3)GalNAc(a1-3)[Fuc(a1-2)]Gal(b1-4)Glc", "in_short": "(§1)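 Glycan array data were curated from 3228 arrays in the Consortium for Functional Glycomics database and kept only where the protein sequence was available. Glycan names were converted to IUPAC-condensed notation, and columns mapping to the same glycan were averaged. The binding signal is a within-array Z-score, averaged across arrays of the same protein sequence at different concentrations or buffers and across linkers. Negative Z-scores can be read as non-binding.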"}, "[2]": {"target": "Fuc(a1-2)Gal(b1-3)GalNAc(b1-3)Gal", "in_short": "as §1"}, "Fuc(a1-2)Gal(b1-4)GlcNAc": {"target": "Fuc(a1-2)Gal(b1-4)GlcNAc", "in_short": "as §1"}, "[3]": {"target": "Fuc(a1-2)Gal(b1-4)GlcNAc(b1-6)GalNAc", "in_short": "as §1"}, "[4]": {"target": "Fuc(a1-2)[Gal(a1-3)]Gal(b1-3)GlcNAc(b1-3)GalNAc", "in_short": "as §1"}, "[5]": {"target": "Fuc(a1-2)[GalNAc(a1-3)]Gal(b1-4)Glc", "in_short": "as §1"}, "[6]": {"target": "Fuc(a1-2)[GalNAc(b1-3)]Gal", "in_short": "as §1"}, "[7]": {"target": "Fuc(a1-3)[Gal(b1-4)]GlcNAc(b1-2)Man(a1-3)[Fuc(a1-3)[Gal(b1-4)]GlcNAc(b1-2)Man(a1-6)]Man(b1-4)GlcNAc(b1-4)GlcNAc", "in_short": "as §1"}, "[8]": {"target": "Gal(a1-3)Gal(b1-3)GlcNAc(b1-3)GalNAc", "in_short": "as §1"}, "[9]": {"target": "Gal(b1-3)GlcNAc(a1-6)Gal(b1-4)GlcNAc", "in_short": "as §1"}, "[10]": {"target": "Gal(b1-3)GlcNAc(b1-3)Gal(b1-4)Glc", "in_short": "as §1"}, "[11]": {"target": "Gal(b1-3)GlcNAc(b1-3)Gal(b1-4)GlcNAc(b1-6)[Gal(b1-3)GlcNAc(b1-3)]Gal(b1-4)Glc", "in_short": "as §1"}, "[12]": {"target": "Gal(b1-3)GlcNAc(b1-6)[Gal(b1-3)]GalNAc", "in_short": "as §1"}, "[13]": {"target": "Gal(b1-3)[GlcNAc(b1-6)]GalNAc", "in_short": "as §1"}, "[14]": {"target": "Gal(b1-4)GlcNAc(b1-2)[Gal(b1-4)GlcNAc(b1-4)]Man(a1-3)[GlcNAc(b1-4)][Gal(b1-4)GlcNAc(b1-2)[Gal(b1-4)GlcNAc(b1-6)]Man(a1-6)]Man(b1-4)GlcNAc(b1-4)GlcNAc", "in_short": "as §1"}, "[15]": {"target": "Gal(b1-4)GlcNAc(b1-2)[Gal(b1-4)GlcNAc(b1-6)]Man(a1-6)[Gal(b1-4)GlcNAc(b1-2)Man(a1-3)]Man(b1-4)GlcNAc(b1-4)[Fuc(a1-6)]GlcNAc", "in_short": "as §1"}, "[16]": {"target": "Gal(b1-4)GlcNAc(b1-3)Gal(b1-3)GlcNAc", "in_short": "as §1"}, "[17]": {"target": "Gal(b1-4)GlcNAc(b1-3)Gal(b1-4)Glc", "in_short": "as §1"}, "[18]": {"target": "Gal(b1-4)GlcNAc(b1-3)Gal(b1-4)GlcNAc(b1-2)Man(a1-3)[Gal(b1-4)GlcNAc(b1-3)Gal(b1-4)GlcNAc(b1-2)Man(a1-6)]Man(b1-4)GlcNAc(b1-4)[Fuc(a1-6)]GlcNAc", "in_short": "as §1"}, "[19]": {"target": "Gal(b1-4)GlcNAc(b1-3)Gal(b1-4)GlcNAc(b1-3)Gal(b1-4)GlcNAc(b1-2)Man(a1-3)[Gal(b1-4)GlcNAc(b1-3)Gal(b1-4)GlcNAc(b1-3)Gal(b1-4)GlcNAc(b1-2)Man(a1-6)]Man(b1-4)GlcNAc(b1-4)[Fuc(a1-6)]GlcNAc", "in_short": "as §1"}, "[20]": {"target": "Gal(b1-4)GlcNAc(b1-3)Gal(b1-4)GlcNAc(b1-3)Gal(b1-4)GlcNAc(b1-3)Gal(b1-4)GlcNAc(b1-2)Man(a1-3)[Gal(b1-4)GlcNAc(b1-3)Gal(b1-4)GlcNAc(b1-3)Gal(b1-4)GlcNAc(b1-3)Gal(b1-4)GlcNAc(b1-2)Man(a1-6)]Man(b1-4)GlcNAc(b1-4)[Fuc(a1-6)]GlcNAc", "in_short": "as §1"}, "[21]": {"target": "Gal(b1-4)GlcNAc(b1-3)Gal(b1-4)GlcNAc(b1-3)Gal(b1-4)GlcNAc(b1-3)Gal(b1-4)GlcNAc(b1-3)Gal(b1-4)GlcNAc(b1-2)Man(a1-3)[Gal(b1-4)GlcNAc(b1-3)Gal(b1-4)GlcNAc(b1-3)Gal(b1-4)GlcNAc(b1-3)Gal(b1-4)GlcNAc(b1-3)Gal(b1-4)GlcNAc(b1-2)Man(a1-6)]Man(b1-4)GlcNAc(b1-4)[Fuc(a1-6)]GlcNAc", "in_short": "as §1"}, "[22]": {"target": "Gal(b1-4)GlcNAc(b1-3)Gal(b1-4)GlcNAc(b1-3)Gal(b1-4)GlcNAc(b1-3)Gal(b1-4)GlcNAc(b1-3)Gal(b1-4)GlcNAc(b1-3)Gal(b1-4)GlcNAc(b1-2)Man(a1-3)[Gal(b1-4)GlcNAc(b1-3)Gal(b1-4)GlcNAc(b1-3)Gal(b1-4)GlcNAc(b1-3)Gal(b1-4)GlcNAc(b1-3)Gal(b1-4)GlcNAc(b1-3)Gal(b1-4)GlcNAc(b1-2)Man(a1-6)]Man(b1-4)GlcNAc(b1-4)GlcNAc", "in_short": "as §1"}, "[23]": {"target": "Gal(b1-4)GlcNAc(b1-3)Gal(b1-4)GlcNAc(b1-3)[Gal(b1-4)GlcNAc(b1-3)Gal(b1-4)GlcNAc(b1-6)]GalNAc", "in_short": "as §1"}, "Gal3S(b1-4)GlcNAc6S": {"target": "Gal3S(b1-4)GlcNAc6S", "in_short": "as §1"}, "[24]": {"target": "GalNAc(b1-4)GlcNAc(b1-2)Man", "in_short": "as §1"}}, "note": "The entries come from a sample that favours the strongest signals as a whole.", "data": [{"binder": "B1", "values": [{"measurement": "glycan array binding signal (z-score)", "setting": "[1]", "value": -0.201}, {"measurement": "glycan array binding signal (z-score)", "setting": "[2]", "value": -0.218}, {"measurement": "glycan array binding signal (z-score)", "setting": "Fuc(a1-2)Gal(b1-4)GlcNAc", "value": -0.217}, {"measurement": "glycan array binding signal (z-score)", "setting": "[3]", "value": -0.218}, {"measurement": "glycan array binding signal (z-score)", "setting": "[4]", "value": -0.238}, {"measurement": "glycan array binding signal (z-score)", "setting": "[5]", "value": -0.232}, {"measurement": "glycan array binding signal (z-score)", "setting": "[6]", "value": -0.257}, {"measurement": "glycan array binding signal (z-score)", "setting": "[7]", "value": -0.237}, {"measurement": "glycan array binding signal (z-score)", "setting": "[8]", "value": -0.227}, {"measurement": "glycan array binding signal (z-score)", "setting": "[9]", "value": -0.211}, {"measurement": "glycan array binding signal (z-score)", "setting": "[10]", "value": -0.231}, {"measurement": "glycan array binding signal (z-score)", "setting": "[11]", "value": -0.238}, {"measurement": "glycan array binding signal (z-score)", "setting": "[12]", "value": -0.231}, {"measurement": "glycan array binding signal (z-score)", "setting": "[13]", "value": -0.238}, {"measurement": "glycan array binding signal (z-score)", "setting": "[14]", "value": -0.235}, {"measurement": "glycan array binding signal (z-score)", "setting": "[15]", "value": 4.72}, {"measurement": "glycan array binding signal (z-score)", "setting": "[16]", "value": -0.225}, {"measurement": "glycan array binding signal (z-score)", "setting": "[17]", "value": -0.205}, {"measurement": "glycan array binding signal (z-score)", "setting": "[18]", "value": 4.42}, {"measurement": "glycan array binding signal (z-score)", "setting": "[19]", "value": 4.2}, {"measurement": "glycan array binding signal (z-score)", "setting": "[20]", "value": 3.87}, {"measurement": "glycan array binding signal (z-score)", "setting": "[21]", "value": 3.85}, {"measurement": "glycan array binding signal (z-score)", "setting": "[22]", "value": -0.192}, {"measurement": "glycan array binding signal (z-score)", "setting": "[23]", "value": 0.058}, {"measurement": "glycan array binding signal (z-score)", "setting": "Gal3S(b1-4)GlcNAc6S", "value": -0.227}, {"measurement": "glycan array binding signal (z-score)", "setting": "[24]", "value": -0.199}]}]}
